Test results published in PubChem BioAssay (NCATS).
Records with an inconclusive call do not appear. Activity calls are given as the source filed them. Calls come from the whole dose curve; as a rule, active = well fitted curve in the direction sought with a large enough effect; inconclusive = small, poorly fitted or top-dose-only effect, or another doubt; inactive = no such curve, though single readings can be large; an effect the other way counts as inactive or inconclusive.

How the values were obtained:
[1] = target: Cellular tumor antigen p53 (Homo sapiens) (UniProt P04637); assay: Primary qHTS for small molecule compounds that upregulate eGFP-tagged delta133p53alpha (in N-terminal) cells. (AID 2060322); settings: NCI-H358 eGFP-delta133p53alpha fluorescence, 24 h; activation: stronger effect = higher value;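 note: series mostly up to about 56 µM; 0% = DMSO vehicle and 100% = reference activator; nearly all actives have a fitted effect of over 75% in size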
Method in brief: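 NCI-H358 cells pre-induced 24 h with 10 ng/ml doxycycline to express N-terminal eGFP-delta133p53alpha, then dosed 24 h at 37C without doxycycline; fixed, Hoechst-stained, GFP intensity by laser scanning cytometry, normalized to DMSO (0%) and 57.5 uM 5-azacytidine (100%).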

[2] = target: Aldehyde dehydrogenase, mitochondrial (Homo sapiens) (UniProt P05091); assay: qHTS for Inhibitors of the Aldehyde Dehydrogenase Family (ALDH2) Primary screen (AID 2061308);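 note: plate controls were vehicle for no effect and reference inhibitor for full effect; nearly all actives have a fitted effect of over 55% in size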
[3] = target: Retinaldehyde dehydrogenase 3 (Homo sapiens) (UniProt P47895); assay: qHTS for Inhibitors of the Aldehyde Dehydrogenase Family (ALDH1A3) Primary screen (AID 2061315);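 note: plate controls were DMSO vehicle for no effect and reference inhibitor for full effect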

Cellular tumor antigen p53 (Homo sapiens), sequence (P04637 whole entry, looked up): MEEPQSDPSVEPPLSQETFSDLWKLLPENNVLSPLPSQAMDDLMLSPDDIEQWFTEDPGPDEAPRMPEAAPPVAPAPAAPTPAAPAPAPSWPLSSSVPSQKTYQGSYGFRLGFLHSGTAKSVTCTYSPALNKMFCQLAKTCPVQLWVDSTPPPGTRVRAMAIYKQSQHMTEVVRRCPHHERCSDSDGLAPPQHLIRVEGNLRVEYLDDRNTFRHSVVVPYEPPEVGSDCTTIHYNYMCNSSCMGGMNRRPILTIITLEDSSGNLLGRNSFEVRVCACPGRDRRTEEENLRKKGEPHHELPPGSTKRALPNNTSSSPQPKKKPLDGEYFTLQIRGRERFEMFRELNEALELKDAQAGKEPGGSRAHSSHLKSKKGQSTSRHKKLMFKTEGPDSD

COc1cc(C(=O)OC(COCCC(C)C)CN2CCOCC2)cc(OC)c1OC (stereo not given)
inactive: activation [1] 14.3% | Potency [2] | Potency [3]

Cc1cccc(-c2[nH]ncc2-c2ccnc3ccccc23)n1
inactive: activation [1] 8.93% | Potency [2] | Potency [3]

CCCC(CCC)C(=O)NCc1ccc2c(cnn2-c2ccccc2OC)c1
inactive: activation [1] -5.25% | Potency [2] | Potency [3]

CC(C)=CCC[C@](C)(O[C@@H]1O[C@H](CO[C@@H]2OC[C@@H](O)[C@H](O)[C@H]2O)[C@@H](O)[C@H](O)[C@H]1O)[C@H]1CC[C@]2(C)[C@@H]1[C@H](O)C[C@@H]1[C@@]3(C)CC[C@H](O[C@@H]4O[C@H](CO)[C@@H](O)[C@H](O)[C@H]4O[C@@H]4O[C@H](CO)[C@@H](O)[C@H](O)[C@H]4O)C(C)(C)[C@@H]3CC[C@]12C
inactive: activation [1] -8.33% | Potency [2] | Potency [3]

CC1(C)C(=O)N2c3ccccc3[C@]3(CC(n4cnc5ccccc5c4=O)C(=O)O3)[C@H]2N1O (stereo not given in full)
inactive: activation [1] 1.53% | Potency [2] | Potency [3]

COC1=CC(=O)C=C(C)C12Oc1c(Cl)c(OC)cc(OC)c1C2=O (stereo not given)
inactive: activation [1] 1.53% | Potency [2] | Potency [3]

COc1cn(-c2ccc(-n3cccn3)cc2F)nc(-c2ccnn2-c2ccccc2)c1=O
inactive: activation [1] 0% | Potency [2] | Potency [3]

CC1(CO)CC[C@]2(C(=O)O[C@@H]3O[C@H](CO)[C@@H](O)[C@H](O)[C@H]3O)CC[C@]3(C)C(=CCC4[C@@]5(C)CC[C@H](O[C@@H]6O[C@H](C(=O)O)[C@@H](O)[C@H](O)[C@H]6O)C(C)(C)C5CC[C@]43C)C2C1 (stereo not given in full)
inactive: activation [1] -4.46% | Potency [2] | Potency [3]

CC1(C)O[C@]23C[C@H]1C[C@H](OC(=O)c1ccoc1)[C@]2(C)[C@@H](OC(=O)c1ccoc1)CCC3(C)O (stereo not given in full)
inactive: activation [1] -5.34% | Potency [2] | Potency [3]

CC1OC(OC2C(O)C(OC3CCC4(C)C(CCC5(C)C4CC=C4C6CC(C)(COC7OC(CO)C(O)C(O)C7O)CC(O)C6(C)CCC45C)C3(C)C)OC(C(=O)O)C2O)C(O)C(O)C1OC1OCC(O)C(O)C1O (stereo not given)
inactive: activation [1] -4.46% | Potency [2] | Potency [3]

C=C1C(=O)O[C@H](CCC)[C@H]1C(=O)O
inactive: activation [1] -1.67% | Potency [2] | Potency [3]

CO[C@H]1C[C@@H]2CC[C@@H](C)[C@@](O)(O2)C(=O)C(=O)N2CCCC[C@H]2C(=O)O[C@H]([C@H](C)C[C@@H]2CC[C@H](n3cnnn3)[C@H](OC)C2)CC(=O)[C@H](C)/C=C(\C)[C@@H](O)[C@@H](OC)C(=O)[C@H](C)C[C@H](C)/C=C/C=C/C=C/1C
inactive: activation [1] 1% | Potency [2] | Potency [3]

Nc1nc2c(nc(Sc3ccc(Cl)cc3)n2[C@@H]2O[C@@H]3COP(=O)(O)O[C@H]3[C@H]2O)c(=O)[nH]1
inactive: activation [1] 1% | Potency [2] | Potency [3]

CC(C)C1(O)NC(=O)C(CC2(O)c3ccccc3N3C(=O)C(C)(C)NC32)n2c1nc1ccccc1c2=O (stereo not given)
inactive: activation [1] -3.05% | Potency [2] | Potency [3]

CC1=C2C[C@H]3O[C@@]3(C)CCC3O[C@@]3(C)C[C@@]2(O)OC1=O (stereo not given in full)
inactive: activation [1] -2.29% | Potency [2] | Potency [3]

C=CC(C)(O)C1CC2C3(C)CCCC(C)(C)C3C(O)C(O)C2(C)O1 (stereo not given)
inactive: activation [1] -9.82% | Potency [2] | Potency [3]

CC(C)=CCCC1(C)Oc2cc3c(c4c2C2C(O4)C(C)(O)CCC21)CN(C(CCC(=O)O)C(=O)O)C3=O (stereo not given)
inactive: activation [1] -3.05% | Potency [2] | Potency [3]

C[C@@H]1O[C@@H](O[C@@H]2[C@@H](O)[C@H](O[C@@H]3[C@@H](O)[C@@H](O)[C@H](O[C@H]4[C@H](OC(=O)[C@]56CCC(C)(C)C[C@H]5C5=CCC7[C@@]8(C)C[C@H](O)[C@H](O[C@@H]9O[C@H](C(=O)O)[C@@H](O)[C@H](O)[C@H]9O)[C@@](C)(CO)C8[C@H](O)C[C@@]7(C)[C@]5(C)C[C@H]6O)O[C@@H](CO)[C@@H]4O)O[C@H]3C)OC[C@H]2O)[C@H](O)[C@H](O)[C@H]1O (stereo not given in full)
inactive: activation [1] 12.2% | activity change, negative = inhibition [2] 4.77% [at 11.2 µM] | activity change, negative = inhibition [3] -9.03% [at 11.2 µM]

C=C1C(OC(C)=O)[C@@]23CCC4[C@](C)(C(=O)O)CCC[C@@]4(C)[C@]2(O)CC[C@H]1C3 (stereo not given in full)
inactive: activation [1] 8.93% | Potency [2] | Potency [3]

Cc1ccc(OC[C@H](O)[C@H](C)NC(C)C)c2c1CCC2
inactive: activation [1] 10.3% | Potency [2] | Potency [3]
